# Source: PubChem (The Scripps Research Institute Molecular Screening Center)
# Most compounds without a hit are left out; they make up all but 0.47% or so of the library.
# OPRK1 antag MB – OPRK1 (human) antagonism, Maybridge screen. AID 652031. P41145. 16,000 tested, 0.4% active. OPRK1 cells, antagonist mode, fluorescence readout. inhibition, % at 9 µM; in the data active = inhibition above about 50%
# TLR4-MyD88 inh – blocks binding of human TLR4 to MyD88; Cell-based TLR4-MyD88 binding inhibition assay; inhibition, % at 10 µM; 16,000 tested, 0.06% active; AID 811; in the data active = inhibition above about 45%
# Active calls of the source: *; · = no result given.
SMILES,OPRK1 antag MB,TLR4-MyD88 inh
CCOC(=O)C1CCN(Cc2cccc(NC(=O)c3cccs3)c2)CC1,50*,-3
COc1ccccc1C1CCN(c2ccc(CO)cc2[N+](=O)[O-])CC1,-10,-6
Cc1cc(=O)oc2cc(NS(=O)(=O)c3cccc4nonc34)ccc12,-5,-4
Cc1ccc(COc2ccc(CC#N)cc2)cc1,7,-5
N#C/C(=C\Nc1cccnc1)C(=O)c1ccc(OC(F)(F)F)cc1,8,-5
O=[N+]([O-])/C=C/c1c2ccccc2cc2ccccc12,72*,-20
O=C(NNC(=O)c1ccc[nH]1)c1cccc(C(F)(F)F)c1,-5,9
O=C(NCC1COc2ccccc2O1)c1sc2ccccc2c1Cl (stereo not drawn),-13,0
Clc1ccc2c(Nc3ccc4c(c3)OCO4)ccnc2c1,51*,·
COc1ccccc1C1CCN(Cc2ccc3c(c2)CCC(C)(C)O3)CC1,75*,-2
O=C(O)CCCc1nc(-c2cccc([N+](=O)[O-])c2)no1,0,-1
Cc1ccc(C(=O)C(O)(O)C(F)(F)F)cc1,11,7
CCOC(=O)c1cn[nH]c1C(F)(F)F,2,17
NS(=O)(=O)c1ccc(Sc2ccccc2)c([N+](=O)[O-])c1,-17,-1
Cc1ccc(Nc2ccnc3cc(Cl)ccc23)cc1F,36,-5
Cc1c[nH]c(=S)c(C#N)c1,-24,-4
CCOC(=O)c1cn[nH]c1NC(=S)Nc1cccc(C(F)(F)F)c1,83*,21
CCOC(=O)CC(=O)CSc1cc(C)c(Cl)cc1Cl,-1,-1
Cc1ccc(-c2cc(C(N)=O)c3cc(F)ccc3n2)cc1,-7,20
O=C(N/C(=C\c1ccc(-c2ccc([N+](=O)[O-])cc2)o1)c1nc2ccccc2[nH]1)c1ccccc1,113*,50*
CSc1ccc(/C=C/c2onc(C)c2[N+](=O)[O-])s1,106*,19
O=C1CN(c2ccccc2)C(=O)N1c1ccccc1,-9,5
O=[N+]([O-])c1ccc(-c2csc(-c3ccc(-c4cccs4)s3)n2)cc1,7,6
O=[N+]([O-])c1ccc(-c2ccc(-c3ccc([N+](=O)[O-])cc3)o2)cc1,45,8
CC(=O)Nc1onc(C)c1-c1nc(-c2ccc(Cl)cc2Cl)cs1,50*,6
SMILES,OPRK1 antag MB,TLR4-MyD88 inh
O=C(Nc1ccc(F)c(Cl)c1)c1cc(Br)ccc1O,70*,-15
CNC(=O)NNc1cc(C)c2c(N)[nH]nc2n1,-4,-24
O=C(NNC(=O)C(F)(F)F)c1ccc[nH]1,52*,-2
CCNC(=O)N(c1ccccc1)c1ccccc1,-11,8
O=C(NC1CCN(Cc2ccccc2)CC1)C1CC(=O)N(Cc2ccco2)C1 (stereo not drawn),5,-1
CN(C)c1ccc(/C=C/c2ccccc2)cc1,5,-15
COc1cccc(C=Nc2ccccc2SCCC#N)c1O,19,2
Cc1csc2ncnc(NNS(=O)(=O)c3cc(C(F)(F)F)cc(C(F)(F)F)c3)c12,-18,3
O=[N+]([O-])c1cccc(C2Oc3ccccc3C3CC(c4ccccc4)=NN32)c1 (stereo not drawn),2,-4
CN(C)c1ccc(/C=C/c2cc[n+](Cc3ccc(F)cc3)cc2)cc1,2,51*
N#Cc1ccsc1NS(=O)(=O)c1ccc(OC(F)(F)F)cc1,-14,3
N#Cc1cccnc1NNC(=O)c1nccnc1C(=O)O,26,13
